Data reported in PubChem BioAssay AID652053 (Broad Institute, 2013).
The whole screen tested about 1,300 compounds, of which about 930 (72%) were called active.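 The calls were made as follows: active = fitted curve reaches 40% activation signal increase at or below the top valid tested concentration in every replicate test; inconclusive = replicate tests disagree in their calls; inactive = all replicate tests inactive, including effects opposite the expected signal rise.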 The set was probably picked from earlier hits. Only a sample is shown. Potency and affinity values are given separately.

Assay: suppression of miR-122 activity, Renilla luciferase sensor – cell-based, Huh7 psiCHECK-miR122, cherry-pick, dose response (AID 652053)
Details: Huh7 psiCHECK-miR122 Renilla luciferase reporter, 48 h; series mostly up to 35 µM

outcome, inactive:
CC(=O)N1N=C(c2ccccc2)CC1c1cccs1 (centres undefined)
CCC(=O)N1[C@H](CN(C)C(C)=O)[C@@H](c2ccc(C3=CCCC3)cc2)[C@@H]1CO
C[C@@H]1CN([C@H](C)CO)C(=O)c2cc(NC(=O)Nc3cccc4ccccc34)ccc2O[C@@H]1CN(C)C(=O)Nc1ccccc1
CCNc1nc(N)nc(Oc2ccc(OCCOc3ccccc3)nn2)n1
CCOc1ccccc1NS(=O)(=O)N(C)C
C[C@H]1CN([C@@H](C)CO)C(=O)c2cccc(NC(=O)Nc3ccccc3)c2O[C@H]1CN(C)Cc1ccc(C(=O)Nc2ccccc2N)cc1
C[C@@H]1CN([C@H](C)CO)C(=O)c2cccc(NC(=O)Nc3ccccc3)c2O[C@H]1CN(C)Cc1ccc(C(=O)Nc2ccccc2N)cc1
C[C@@H]1CN([C@@H](C)CO)C(=O)c2cccc(NC(=O)Nc3ccccc3)c2O[C@H]1CN(C)Cc1ccc(C(=O)Nc2ccccc2N)cc1
C[C@H](CO)N1C[C@H](C)[C@@H](CN(C)C(=O)NC2CCCCC2)Oc2ccc(NC(=O)Nc3cccc4ccccc34)cc2CC1=O
CC/C(=N\NC(=O)c1ccc2c(c1)OCO2)C12CC3CC(CC(C3)C1)C2
O=C(C(c1ccccc1)c1ccccc1)N1CCOCC1
COc1ccc(C(=O)Oc2ccc(C(=S)N3CCOCC3)cc2)cc1
COc1ccc(C(=O)Nc2nc3c(s2)CCCC3)cc1S(=O)(=O)N1CCCc2ccccc21
CCCC#Cc1cnc2c(c1)C(=O)N([C@H](C)CO)C[C@H](C)[C@H](CN(C)C(=O)c1ccccc1)O2
C[C@H]1CN([C@@H](C)CO)C(=O)c2cc(C#CC(C)(C)O)cnc2O[C@H]1CN(C)Cc1cncnc1
COCC(=O)N(C)C[C@@H]1Oc2ncc(C#Cc3cccnc3)cc2C(=O)N([C@H](C)CO)C[C@H]1C
C[C@@H]1CN([C@H](C)CO)C(=O)Cc2cc(NC(=O)Nc3cccc4ccccc34)ccc2O[C@@H]1CN(C)C(=O)NC1CCCCC1
O=C(NNC(=S)NC1CCCCC1)c1ccc2c(c1)OCO2
Cc1ccc(Cl)cc1NC(=S)N(CCCN1CCOCC1)Cc1ccccn1
COCCn1c(C)cc(C(=O)COC(=O)c2cc3c(s2)CCC3)c1C
O=C(OCc1ccccc1Cl)c1ccccc1C(=O)c1ccccc1
O=C(c1ccccc1)c1ccc(-c2ccc(O)cc2)cc1
COCC(=O)NC[C@H]1[C@H](c2ccccc2)[C@@H](CO)N1C(=O)c1ccccc1
CC(=O)Nc1ccc(S(=O)(=O)NCCc2ccc(S(N)(=O)=O)cc2)cc1
